This excerpt belongs to a sample that is enriched for hits.
Vaccinia mCherry: inhibitors of vaccinia virus infection (mCherry reporter signal). 310,000 compounds, 0.63% hits. Potency, µM (doses to about 36.5 µM), hits mostly inhibitors. Vaccinia virus mCherry reporter infection, fluorescence; calls by dose curve; tested in A549 cells; note: nearly all actives have a fitted effect of over 35% in size
Cycloheximide cs: counter-screen hit for Shiga toxin inhibitors, cycloheximide; cell reporter, cycloheximide protein synthesis inhibition counterscreen; max response, %; 300,000 compounds, 12% hits; AID 2314; in the data active = max response mostly above about 13%, no sharp cut-off; inactive = mostly below about 14%; note: read at 38.3 µM for the half of the compounds with a filed dose
Shiga inhibitor: blocks Shiga toxin action in Vero cells | 290,000 compounds, 9.2% hits | AID 2315 | inhibition, % at 38.7 µM | Vero cells, Shiga toxin protein synthesis inhibition reporter; in the data active = inhibition mostly above about 28%, no sharp cut-off; inactive = mostly below about 43%
Marburg entry inh: blocks Marburg virus binding to or entry into cells; Marburg virus pseudotyped entry inhibition, cell reporter; Potency, µM (series often up to 37.8 µM), most hits filed as inhibitors; 300,000 compounds, 1.8% hits; AID 540276; calls by dose curve; tested in HEK293 cells
LASV entry inh: Lassa virus entry inhibition. Lassa virus pseudotype entry inhibition, cell reporter. 300,000 compounds, 1.2% hits. Potency, µM (top dose mostly 37.9 µM), actives largely listed as inhibitors; calls by dose curve; tested in HEK293 cells; note: nearly all actives have a fitted effect of over 50% in size
VACV Venus inh: vaccinia inhibition (Venus reporter); Vaccinia virus Venus reporter expression, fluorescence; Potency, µM (doses to about 36.5 µM), usual class: inhibitors; 330,000 compounds, 0.46% hits; AID 720580; calls by dose curve; tested in A549 cells; note: nearly all actives have a fitted effect of over 30% in size
Numbers stand for hits; n = inactive; u = inconclusive; x = no result shown; [ ] = dose if it differs, or a comment.

SMILES	Vaccinia mCherry	Cycloheximide cs	Shiga inhibitor	Marburg entry inh	LASV entry inh	VACV Venus inh
CCCCN(C)CCNC(=O)c1c(C)oc2ncnc(N3CCOCC3)c12	n	x	x	x	u	n
CCCOc1ccc(OCCOCCN2CCc3ccccc3C2)cc1	x	n	n	n	n	x
Cc1ccc(C)c(OCCC(=O)OCC(=O)c2c(N)n(C)c(=O)n(C)c2=O)c1	n	x	x	n	n	n
CCNC(=S)Nc1ccc(N2CCCCC2)cc1	n	25	n	n	n	n
Nc1ccc2nc(SCC(=O)N3CCOCC3)sc2c1	n	31.0	70.9	u	u	n
CCN(CC)c1ccc(NC(=O)c2cccc(F)c2)c(C)c1	x	n	n	u	n	x
COc1cc(Cl)c(C)cc1NC(=O)CCCN1C(=O)C(c2ccccc2)Oc2cccnc21 (configuration not stated)	n	x	x	x	n	n
CCOC(=O)N1CCN(C(=O)CCSc2ccccc2)CC1	x	54	85	n	u	x
CC(C)(C)c1ccc(C(=O)NC(=S)Nc2sc3c(c2C#N)CCC3)cc1	n	12	18	u	u	n
Brc1ccc(C2=CC(c3ccco3)n3nnnc3N2)cc1 (configuration not stated)	n	16	57	n	n	n
CCOC(=O)c1cccc(NC(=O)C(C)n2nc(C)c3c(C)n(-c4ccccc4)nc3c2=O)c1 (configuration not stated)	n	x	x	x	n	n
Cc1cc(C)cc(C(=O)O/N=C(\N)c2ccc(Br)cc2)c1	x	n	n	n	u	x
CC(C)(C)S(=O)(=O)c1cnc(N2CCCCC2)nc1N	n	19	n	u	n	n
N/C(=N\OC(=O)c1ccc(Br)o1)c1cccnc1	n	35	103	n	n	n
CCN(CC)CCn1c2ccccc2c2nc3ccccc3nc21	x	44	53	x	x	x
CCc1ccc(CNc2ccc3c(c2)ncn3CC)cc1	n	52.7	85.9	u	u	n
COc1ccc(NC(=O)c2ccc3c(c2)CCN3S(C)(=O)=O)cc1	n	x	x	x	x	n
CS(=O)(=O)/C(C#N)=C\c1cnc(S(=O)(=O)c2ccccc2)s1	x	31	n	x	x	x
CCS(=O)(=O)N1CCC(C(=O)Nc2ccc(C(C)=O)cc2)CC1	x	n	n	x	x	x
O=C(Nc1ccc2c(c1)OCCO2)c1ccc2nccnc2c1	n	33	n	u	u	n
COc1ccc(C(CNC(=O)C2CC2)N(C)C)cc1 (configuration not stated)	x	17	27	x	x	x
CC1CC1C(=O)OCc1cc(=O)n2cc(Br)ccc2n1 (configuration not stated)	n	29	n	n	u	n
Cc1cc(NCCN2CCOCC2)c2ccc3ccccc3c2n1	x	23	84	x	x	x
CN(C)/C=N/c1nc(-c2ccc3c(c2)OCO3)cs1	n	53	178	n	u	n
COC(=O)c1c(-c2cccnc2)csc1NC(=O)c1cc(C)on1	x	63	83	u	u	x
SMILES	Vaccinia mCherry	Cycloheximide cs	Shiga inhibitor	Marburg entry inh	LASV entry inh	VACV Venus inh
CN(C)c1ccc(-c2nc3ccccc3c(=O)[nH]2)cc1	x	36	37	x	x	x
CCOc1ccc(S(=O)(=O)N(CC(=O)Nc2ccc(OC)cc2OC)c2ccccc2)cc1	n	x	x	n	u	n
Nc1nnc(SCC(=O)Nc2ccc(N3CCOCC3)c(Cl)c2)s1	n	21.5	n	n	n	n
CC1CCN(CCc2nc3cc(NC(=O)COc4ccccc4)ccc3n2C)CC1	x	n	n	x	x	x
NC(=O)c1oc2ccccc2c1NC(=O)c1ccc([N+](=O)[O-])o1	u	n	28.2	u	u	u
O=S(=O)(CCc1nnc(-c2ccccc2)o1)c1ccc2ccccc2c1	x	n	n	n	n	2.82µM
C[C@H](NC(=O)[C@@H]1Cc2ccccc2CN1)C(=O)Nc1ccc2c(c1)OCO2	x	30	n	x	x	x
Cc1ccccc1NC1=C(Cl)C(=O)N(C2CCCCC2)C1=O	n	13	n	n	n	n
COc1ccc(OC)c(NC(=O)c2cc(S(=O)(=O)NCc3ccco3)ccc2F)c1	x	47	58	u	n	x
COc1cccc(/C=N/NC(=O)C(=O)Nc2ccccc2OC(F)(F)C(F)F)c1O	10µM	n	n	8.91µM	u	u
C=CCn1c(C)csc1=Nc1ccc(C(C)=O)cc1	n	34	111	n	n	n
COc1ccc(OC)c(NC(=O)CCCc2nnc3n(C(C)C)c(=O)c4sccc4n23)c1	n	x	x	x	n	n
Brc1ccccc1-c1nnc(COc2cccc3cccnc23)o1	n[1.46 µM]	n	n	n	n	n
Cc1nc(Nc2ccccc2)sc1C(=O)Nc1ccccc1	n	39	59	u	u	n
O=C(COc1ccccc1Cl)Nc1nc(-c2cccs2)cs1	x	n	n	n	n	n
CCC(Oc1ccccc1)C(=O)NC1CCSC1=O (configuration not stated)	n	n	n	n	n	n
O=C(NNC(=O)c1cc2ccccc2oc1=O)c1ccccc1	n	19.6	61.8	n	u	n
O=C(Nc1ccon1)c1ccc(OC2CCCC2)cc1	n	64	92	u	u	n
COC(=O)[C@@H]1CCCN1C(=O)c1cnn(-c2ncc3c(n2)-c2ccccc2CCC3)c1C1CC1	n	x	x	x	x	n
COc1cccc(-c2nnc(NC(=O)c3ccco3)s2)c1	x	32	96	x	x	x
O=C(NC1CCC1)C1CCC(=O)N(Cc2cccc(F)c2)C1 (configuration not stated)	x	n	n	x	x	x
CN(C)CCNC(=O)c1ccc(Sc2ccc(Br)cc2)c([N+](=O)[O-])c1	10µM	n	n	u	u	u
COc1ccc2[nH]c3c(c2c1)CCN1C(=O)C(CC(=O)NC/C=C(\C)CCC=C(C)C)C[C@H](C(=O)N2CCOCC2)[C@@]31CCC1CCCC1 (some centres not stated)	10µM	x	x	n	x	u
O=C(NC1CCN(C(=O)Nc2ccc(F)cc2)CC1)c1ccc(F)cc1	n	n	n	n	n	n
Cc1nc2ccc(NC(=O)c3ccccc3)cc2s1	x	29.5	108.4	n	n	x
SMILES	Vaccinia mCherry	Cycloheximide cs	Shiga inhibitor	Marburg entry inh	LASV entry inh	VACV Venus inh
COC(=O)c1ccc(/C=N\N2CCN(c3ccccc3)CC2)cc1	x	21	118	x	x	x
COc1cccc2c1[C@H](C=Cc1ccccc1)[C@@H]([C@H](O)CN=[N+]=[N-])OC2	x	x	x	n	x	x
CC(C)CN1CCC(=O)N(CCSc2ccccc2)CC1	n	39	37	x	x	n
O=[N+]([O-])c1cc(F)cc(F)c1Nc1ccc(F)cc1	n	x	x	n	n	n
COCCCNc1ncnc2sc(C(=O)N3CCOCC3)c(C)c12	n	x	x	x	x	n
CNS(=O)(=O)c1cccc(C(=O)OCC(=O)NC(C)CCc2ccccc2)c1 (configuration not stated)	x	n	n	x	x	x
N.N.N.N.N.N.N.N.N.N.N.N.N.N.O.O.[Ru+4].[Ru+5].[Ru+5]	x	x	x	u	n	x
Clc1cccc(N/N=C(\Cc2nc3ccccc3[nH]2)c2ccccc2)c1	n	21	54	u	n	n
Cc1ccc(C)c(NC(=O)CCS(=O)(=O)c2cccc3nsnc23)c1	n	x	x	n	n	n
COc1cc(/C=C/[N+](=O)[O-])ccc1OCc1cccc(C(=O)O)c1	n	83.2	131.3	u	0.631µM	n
